Assay results: PubChem BioAssay (NCATS)
Results filed as inconclusive are left out. A call without a number means that no potency is given here. The source made the active and inactive calls. The call rests on the fitted dose curve; in most records, active means well fitted inhibition curve with a large enough effect; inconclusive means small, poorly fitted or top-dose-only effect; inactive means flat fitted curve, though single readings scatter.

Each compound was assayed against Calcium and integrin-binding protein 1 (Homo sapiens) (UniProt Q99828) (assay: Primary qHTS for Identification of Calcium Integrin Binding Protein 1 (CIB1) Competitor (AID 1508620)). Settings: CIB1-GST / FITC-alphaIIb peptide fluorescence polarization; series mostly up to 114 µM.
Calcium and integrin-binding protein 1 (Homo sapiens), sequence (Q99828 whole entry, looked up): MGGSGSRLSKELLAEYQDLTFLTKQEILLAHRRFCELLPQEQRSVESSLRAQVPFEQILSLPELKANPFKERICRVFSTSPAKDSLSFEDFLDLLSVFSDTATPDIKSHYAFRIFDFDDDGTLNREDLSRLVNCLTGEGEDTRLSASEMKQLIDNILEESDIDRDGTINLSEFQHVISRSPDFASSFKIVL
Summary of the method: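 CIB1-GST (1 uM final) and compound incubated 15 min at room temperature before adding FITC-alphaIIb peptide tracer (100 nM final). Competition for binding read by fluorescence polarization (ex 480, em 540) after another 15 min at room temperature.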
Potency means the concentration at half of the fitted maximal effect.

SMILES | Potency
O=C(OCC#CCSc1nnc(-c2cccc3ccccc23)o1)c1ccc(Cl)cc1 | inactive
Cc1ccc(OCCn2c(CCNC(=O)C3CCCCCC3)nc3ccccc32)cc1 | inactive
COc1ccc(CN(Cc2ccccc2)C(=O)c2ccccc2N)cc1COc1ccc(NC(C)=O)cc1 | inactive
O=[N+]([O-])c1ccccc1NCc1ccc(O)c2ncccc12 | inactive
O=C(NCCc1ccc2c(c1)OCO2)c1cc2sccc2[nH]1 | inactive
COc1cccc(C2c3c(ncn(-c4ccccc4OC)c3=N)Oc3ccc4ccccc4c32)c1 (stereo not given) | inactive
O=C(c1ccc(-c2cnc3c(O)cccc3c2)cc1)N1CCNCC1 | inactive
O=C(/C=C/c1ccc(F)cc1)Nc1cccc([S+](=O)([O-])Nc2ccccc2F)c1 | inactive
Cc1ccc(NS(=O)(=O)c2ccc3c(c2)N(C)CCO3)cc1C | inactive
CC(C)N1CCc2c(sc(NC(=O)Cc3ccccc3)c2-c2nc3ccccc3s2)C1 | 28.2 µM (active)
COC(=O)c1ccc(O)c2ncc(N(C)C)cc12 | inactive
Cc1cccc(CNc2ncnc3ccc(-c4cccc(C)c4)cc23)c1 | inactive
Cc1cn([C@H]2C[C@H](N[S+](=O)([O-])Cc3ccc(Cl)cc3)[C@@H](CO)O2)c(=O)[nH]c1=O | inactive
Cc1cnc(-c2ccccc2C(C)C)nc1NCC1CCN(c2cccnc2)C1 (stereo not given) | inactive
Oc1ccc(/C=C/c2ccccc2F)c2cccnc12 | inactive
Cc1cc(-c2nnc3n2CCCCC3)c(C)n1-c1ccccn1 | inactive
Fc1cc(Nc2nc(-c3ccncc3)nc3ccccc23)ccc1-c1cccc(C(F)(F)F)c1 | inactive
Cc1cc2c(s1)c1cnn(Cc3cc(F)ccc3F)c(=O)c1n2C | inactive
FC(F)(F)c1ccccc1-c1nc(NCc2ccc(-c3ccc(Cl)c(Cl)c3)cc2)c2ccccc2n1 | inactive
CC(Cc1ccccc1)C(=O)Nc1ccc(Cl)cc1C(=O)O (stereo not given) | inactive

SMILES | Potency
Cn1nnnc1Sc1ncnc2scc(-c3cccc(N)c3)c12 | inactive
Cc1cc2c(s1)c1cnn(Cc3cccc(Cl)c3F)c(=O)c1n2C | inactive
O=C(O)CCc1cc(F)c(S(=O)(=O)N2CCN(S(=O)(=O)c3ccc4c(c3)OCCO4)CC2)cc1F | inactive
COc1ccc(NC(=O)c2cnn3c(C)cc(C)nc23)cc1Cl | inactive
N#Cc1ccc(NC(=O)Nc2nnc(-c3ccncc3)s2)c(Cl)c1 | inactive
O=C(O)c1ccc(O)c2ncc(-c3ccc(C(=O)N4CCNCC4)cc3)cc12 | inactive
COCCNc1cc2c(cc1[S+](=O)([O-])Nc1ccc(C)c(C)c1)CCC(=O)N2 | inactive
Cc1cnccc1-c1nc(Nc2ccc(F)c(F)c2)c2ccccc2n1 | inactive
CNc1cc2c(cc1S(=O)(=O)Nc1ccc(C)c(C)c1)CCC(=O)N2 | inactive
O=C(NCc1nnc(-c2cc3ccccc3[nH]2)o1)c1ccccc1 | inactive
N#Cc1no[n+]([O-])c1-c1ccccc1 | inactive
Cc1cc(C)nc(NC(=S)N2CCN(C3=Nc4ccccc4Oc4ccccc43)CC2)c1 | inactive
COc1cccc(Cn2ncc3c4sc(B(O)O)cc4n(C)c3c2=O)c1 | inactive
O=C(c1ccccc1O)N(Cc1cccs1)Cc1cccs1 | inactive
N#Cc1ccc(C[C@@H](NS(=O)(=O)c2ccc(C(=O)O)cc2)C(=O)O)cc1 | inactive
Cc1ccc(NS(=O)(=O)c2ccc3c(c2)n(C)c(=O)n3C)cc1C | inactive
CCN(Cc1cccs1)c1ncnc2ccc(-c3ccc4c(c3)OCO4)cc12 | inactive
CCN(CC)c1ccc(NC(=O)CN(C)Cc2c(O)ccc3ccccc23)cc1 | inactive
O=C(Nc1ccccn1)c1sc2ccc([N+](=O)[O-])cc2c1Cl | inactive
N#Cc1c(-c2ccc(F)cc2)no[n+]1[O-] | inactive
